# Test results published in the supplement of paper PMC11732987, “Enantioselective OTUD7B fragment discovery through chemoproteomics screening and high-throughput optimisation” (Communications Chemistry, 2025).
# Values without a mark were called inactive.
# Columns and labels:
# Test in all cases: log2 ratio of Biotin-Ahx-Ub-VS probe labelling (fragment/DMSO); higher = less target engagement (more negative = stronger competition), active = hit call of the paper (q ≤ 0.05, log2 ratio ≤ -1)
# Conditions in all cases: compound concentration: 200 uM; treatment time: 3 h
# OTUD6B = biological target: T1, OTUD6B (UniProt Q8N6M0)
# T1 sequence (whole entry): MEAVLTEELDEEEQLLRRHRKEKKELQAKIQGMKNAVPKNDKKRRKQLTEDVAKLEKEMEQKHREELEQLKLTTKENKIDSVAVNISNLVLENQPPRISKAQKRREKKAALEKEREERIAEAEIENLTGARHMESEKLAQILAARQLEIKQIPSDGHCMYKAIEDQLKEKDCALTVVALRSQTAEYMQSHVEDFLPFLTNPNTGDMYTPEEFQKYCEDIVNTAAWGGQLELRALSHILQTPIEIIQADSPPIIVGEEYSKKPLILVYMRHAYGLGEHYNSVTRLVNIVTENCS
# Procedure, shortened: (§1)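 Each value is an average log2 ratio of fragment to vehicle, tested by unpaired t-test. The underlying Spectronaut label-free quantities were global-median-normalised, and only proteins with ≥2 unique peptides were included. Triplicate HEK293T lysate samples (495 µg) were exposed to fragment at 200 µM or vehicle for 3 h, then to Biotin-Ahx-Ub-VS at 0.5 µM final for 1 h, before NeutrAvidin enrichment of labelled DUBs, LysC and trypsin digestion, and diaPASEF LC-MS/MS.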
# OTUD7B = biological target: T2, OTUD7B (UniProt Q6GQQ9)
# T2 sequence (whole entry): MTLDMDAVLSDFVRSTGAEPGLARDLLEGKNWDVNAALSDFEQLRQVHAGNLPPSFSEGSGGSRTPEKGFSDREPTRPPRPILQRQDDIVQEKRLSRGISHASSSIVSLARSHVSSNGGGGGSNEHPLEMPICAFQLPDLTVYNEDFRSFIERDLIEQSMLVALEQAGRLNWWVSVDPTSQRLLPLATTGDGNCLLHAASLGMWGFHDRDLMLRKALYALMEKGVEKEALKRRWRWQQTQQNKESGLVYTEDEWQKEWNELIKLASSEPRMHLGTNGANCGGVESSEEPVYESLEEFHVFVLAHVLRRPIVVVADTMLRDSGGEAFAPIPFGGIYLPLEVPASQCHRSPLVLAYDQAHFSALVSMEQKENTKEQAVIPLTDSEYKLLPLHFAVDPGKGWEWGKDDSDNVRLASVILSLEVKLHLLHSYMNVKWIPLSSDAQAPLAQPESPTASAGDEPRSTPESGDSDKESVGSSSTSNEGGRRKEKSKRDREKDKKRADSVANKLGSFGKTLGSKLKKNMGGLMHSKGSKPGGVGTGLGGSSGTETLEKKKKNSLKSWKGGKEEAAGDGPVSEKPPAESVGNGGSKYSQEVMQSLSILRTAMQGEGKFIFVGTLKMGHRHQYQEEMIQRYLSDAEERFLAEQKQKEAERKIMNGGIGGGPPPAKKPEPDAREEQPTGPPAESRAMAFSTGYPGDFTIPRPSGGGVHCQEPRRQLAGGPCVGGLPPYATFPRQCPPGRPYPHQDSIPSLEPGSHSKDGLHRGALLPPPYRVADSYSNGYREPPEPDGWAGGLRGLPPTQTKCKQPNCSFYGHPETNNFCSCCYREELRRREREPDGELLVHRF
# Procedure, shortened: as §1
# PRPF8 = PRPF8 (UniProt Q6P2Q9)
# Procedure, shortened: as §1
# PSMD7 = biological target: T3, PSMD7 (UniProt P51665)
# T3 sequence (whole entry): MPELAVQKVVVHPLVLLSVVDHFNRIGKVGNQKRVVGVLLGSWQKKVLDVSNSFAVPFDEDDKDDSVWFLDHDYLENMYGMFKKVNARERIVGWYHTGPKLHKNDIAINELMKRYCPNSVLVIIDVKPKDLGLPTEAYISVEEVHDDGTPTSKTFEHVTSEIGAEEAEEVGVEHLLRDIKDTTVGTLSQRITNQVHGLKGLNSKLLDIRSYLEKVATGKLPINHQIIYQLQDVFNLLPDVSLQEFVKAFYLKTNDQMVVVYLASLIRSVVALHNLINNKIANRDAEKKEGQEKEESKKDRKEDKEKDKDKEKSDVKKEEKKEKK
# Procedure, shortened: as §1
# UCHL1 = UCHL1 (UniProt P09936)
# Procedure, shortened: as §1
# UCHL3 = biological target: T4, UCHL3 (UniProt P15374)
# T4 sequence (whole entry): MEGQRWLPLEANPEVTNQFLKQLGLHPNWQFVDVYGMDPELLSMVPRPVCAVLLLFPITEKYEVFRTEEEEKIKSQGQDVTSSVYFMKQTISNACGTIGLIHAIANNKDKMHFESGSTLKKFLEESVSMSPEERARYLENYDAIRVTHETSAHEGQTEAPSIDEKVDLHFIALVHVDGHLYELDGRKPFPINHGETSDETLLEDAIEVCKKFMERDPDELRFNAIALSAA
# Procedure, shortened: as §1
# UCHL5 = biological target: T5, UCHL5 (UniProt Q9Y5K5)
# T5 sequence (whole entry): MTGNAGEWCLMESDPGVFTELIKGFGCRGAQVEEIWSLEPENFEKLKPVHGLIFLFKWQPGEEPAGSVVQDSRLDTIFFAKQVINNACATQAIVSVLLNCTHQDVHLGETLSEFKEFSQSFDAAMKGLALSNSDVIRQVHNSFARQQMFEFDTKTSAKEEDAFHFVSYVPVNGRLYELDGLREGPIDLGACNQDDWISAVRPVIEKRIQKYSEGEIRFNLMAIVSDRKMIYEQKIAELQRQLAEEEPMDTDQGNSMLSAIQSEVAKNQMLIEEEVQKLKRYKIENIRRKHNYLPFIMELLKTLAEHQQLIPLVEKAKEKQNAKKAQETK
# Procedure, shortened: as §1
# USP10 = USP10 (UniProt Q14694)
# Procedure, shortened: as §1
# USP15 = biological target: T6, USP15 (UniProt Q9Y4E8)
# T6 sequence (whole entry): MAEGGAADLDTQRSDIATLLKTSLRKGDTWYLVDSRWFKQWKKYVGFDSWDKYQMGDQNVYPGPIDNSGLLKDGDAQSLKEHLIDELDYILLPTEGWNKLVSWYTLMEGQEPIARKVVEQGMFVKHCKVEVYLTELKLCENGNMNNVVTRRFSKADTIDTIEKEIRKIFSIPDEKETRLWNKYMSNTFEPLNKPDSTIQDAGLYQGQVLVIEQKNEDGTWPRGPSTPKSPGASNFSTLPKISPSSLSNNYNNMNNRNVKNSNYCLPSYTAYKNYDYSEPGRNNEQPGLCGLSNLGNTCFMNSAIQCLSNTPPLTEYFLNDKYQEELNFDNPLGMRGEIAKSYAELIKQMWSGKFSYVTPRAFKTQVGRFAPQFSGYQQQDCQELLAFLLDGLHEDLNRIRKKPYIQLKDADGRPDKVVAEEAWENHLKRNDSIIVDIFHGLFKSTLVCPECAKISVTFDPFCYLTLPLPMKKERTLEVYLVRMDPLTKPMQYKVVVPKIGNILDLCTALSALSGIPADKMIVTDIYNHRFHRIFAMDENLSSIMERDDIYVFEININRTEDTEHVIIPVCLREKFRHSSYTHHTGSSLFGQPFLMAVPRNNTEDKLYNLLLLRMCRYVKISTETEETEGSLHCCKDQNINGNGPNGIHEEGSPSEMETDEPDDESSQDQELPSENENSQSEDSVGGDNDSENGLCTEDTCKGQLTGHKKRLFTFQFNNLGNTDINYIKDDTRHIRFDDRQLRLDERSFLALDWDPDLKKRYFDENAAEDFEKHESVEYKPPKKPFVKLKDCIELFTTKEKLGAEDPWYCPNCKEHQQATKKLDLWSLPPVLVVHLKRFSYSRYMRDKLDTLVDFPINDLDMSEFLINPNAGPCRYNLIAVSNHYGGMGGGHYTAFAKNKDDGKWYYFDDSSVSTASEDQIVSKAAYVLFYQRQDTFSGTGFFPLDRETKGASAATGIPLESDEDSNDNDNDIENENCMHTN
# Procedure, shortened: as §1
# USP16 = USP16 (UniProt Q9Y5T5)
# Procedure, shortened: as §1
# USP10, sequence (Q14694 whole entry): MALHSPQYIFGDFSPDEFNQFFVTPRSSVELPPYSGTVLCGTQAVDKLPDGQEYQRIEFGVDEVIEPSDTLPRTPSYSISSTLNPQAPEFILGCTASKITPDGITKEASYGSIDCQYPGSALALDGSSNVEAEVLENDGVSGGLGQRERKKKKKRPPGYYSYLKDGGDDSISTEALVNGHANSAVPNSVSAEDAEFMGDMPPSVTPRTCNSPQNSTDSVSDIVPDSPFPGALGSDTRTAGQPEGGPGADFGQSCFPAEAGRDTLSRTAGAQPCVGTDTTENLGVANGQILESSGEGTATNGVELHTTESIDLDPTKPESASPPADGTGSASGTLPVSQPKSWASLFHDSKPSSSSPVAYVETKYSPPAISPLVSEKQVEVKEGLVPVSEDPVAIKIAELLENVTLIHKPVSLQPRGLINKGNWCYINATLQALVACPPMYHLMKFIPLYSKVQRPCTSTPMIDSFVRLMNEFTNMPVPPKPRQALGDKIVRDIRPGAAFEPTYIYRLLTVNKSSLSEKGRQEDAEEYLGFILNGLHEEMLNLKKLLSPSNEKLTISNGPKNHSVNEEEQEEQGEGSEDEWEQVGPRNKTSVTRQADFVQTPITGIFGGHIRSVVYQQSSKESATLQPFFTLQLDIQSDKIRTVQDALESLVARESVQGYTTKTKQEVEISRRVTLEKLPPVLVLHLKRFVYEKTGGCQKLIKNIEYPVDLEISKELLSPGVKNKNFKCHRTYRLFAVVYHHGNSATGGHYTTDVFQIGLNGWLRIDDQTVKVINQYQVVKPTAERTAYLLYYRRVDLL
# USP16, sequence (Q9Y5T5 whole entry, looked up): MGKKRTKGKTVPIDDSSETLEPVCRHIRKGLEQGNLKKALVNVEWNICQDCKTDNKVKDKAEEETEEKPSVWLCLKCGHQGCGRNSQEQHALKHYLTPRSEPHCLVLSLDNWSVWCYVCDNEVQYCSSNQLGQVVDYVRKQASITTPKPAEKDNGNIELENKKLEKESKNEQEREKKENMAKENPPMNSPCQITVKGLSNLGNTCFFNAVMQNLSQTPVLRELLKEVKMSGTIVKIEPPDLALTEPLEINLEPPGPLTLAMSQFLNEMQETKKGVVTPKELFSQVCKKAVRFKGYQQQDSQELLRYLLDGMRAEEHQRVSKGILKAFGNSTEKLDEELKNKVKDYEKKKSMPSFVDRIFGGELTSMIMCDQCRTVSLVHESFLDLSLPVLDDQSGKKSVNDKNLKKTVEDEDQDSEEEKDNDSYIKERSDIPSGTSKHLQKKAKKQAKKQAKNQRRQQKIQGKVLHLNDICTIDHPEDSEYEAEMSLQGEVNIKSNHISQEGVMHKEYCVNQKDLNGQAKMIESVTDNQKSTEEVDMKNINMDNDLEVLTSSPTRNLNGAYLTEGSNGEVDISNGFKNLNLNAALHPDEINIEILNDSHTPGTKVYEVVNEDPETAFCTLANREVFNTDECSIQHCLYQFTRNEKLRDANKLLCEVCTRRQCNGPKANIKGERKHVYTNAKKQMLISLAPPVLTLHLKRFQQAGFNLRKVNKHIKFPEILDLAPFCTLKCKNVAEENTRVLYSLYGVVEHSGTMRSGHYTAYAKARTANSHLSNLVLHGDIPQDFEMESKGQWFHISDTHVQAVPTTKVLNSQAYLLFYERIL
# UCHL1, sequence (P09936 whole entry, looked up): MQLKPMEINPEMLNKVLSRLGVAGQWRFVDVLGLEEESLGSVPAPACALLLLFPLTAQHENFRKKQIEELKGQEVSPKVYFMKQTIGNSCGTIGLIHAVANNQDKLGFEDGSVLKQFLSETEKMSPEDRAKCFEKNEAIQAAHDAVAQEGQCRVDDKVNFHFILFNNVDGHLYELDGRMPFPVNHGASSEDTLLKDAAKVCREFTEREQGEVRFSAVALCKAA
smiles,measurement,setting,value
Cc1cccc(NC(=O)[C@@H]2CCCN2C(=O)CCl)n1,log2 ratio of Biotin-Ahx-Ub-VS probe labelling,OTUD6B,-0.319
same,log2 ratio of Biotin-Ahx-Ub-VS probe labelling,OTUD7B,-0.29
same,log2 ratio of Biotin-Ahx-Ub-VS probe labelling,PRPF8,-0.0295
same,log2 ratio of Biotin-Ahx-Ub-VS probe labelling,PSMD7,-0.254
same,log2 ratio of Biotin-Ahx-Ub-VS probe labelling,UCHL1,-1.67 (active)
same,log2 ratio of Biotin-Ahx-Ub-VS probe labelling,UCHL3,-0.737
same,log2 ratio of Biotin-Ahx-Ub-VS probe labelling,UCHL5,-0.436
same,log2 ratio of Biotin-Ahx-Ub-VS probe labelling,USP10,-0.09
same,log2 ratio of Biotin-Ahx-Ub-VS probe labelling,USP15,-0.215
same,log2 ratio of Biotin-Ahx-Ub-VS probe labelling,USP16,-0.0941
